High-throughput results from PubChem.
Pf growth 96h = P. falciparum growth inhibition at 96 hour, primary screen for plastid delayed-death inhibitors. P. falciparum luciferase reporter growth, 96 h. Potency, µM (doses to about 28.7 µM), usual class: inhibitors. 320,000 tested, 6.9% active. AID 504834; active = well fitted inhibition curve with a large enough effect; inconclusive = small, poorly fitted or top-dose-only effect, or another doubt; inactive = no such curve, though single readings can be large or run the other way
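Plates of compound plus infected erythrocytes (2% hematocrit, 0.05% parasitemia final) incubate 96 hours, 37 C, 5% CO2. Detection reagent added; reduced luminescence from the parasites' luciferase reporter flags inhibition.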
NS1 function inh = blocks influenza NS1 protein function | Potency, µM (titrated, usually from 46.1 µM) | 270,000 tested, 0.4% active; note: actives are rising curves; nearly all actives have a fitted effect of over 50% in size
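S. cerevisiae expressing influenza A NS1, grown in glucose, washed, then diluted 1:100 into pH 6.0 -URA galactose medium with 23 nl compound. Growth recovery read as OD600; NS1-free strain serves as control.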
RE007 growth inh = less growth of the S. pombe RE007 Vpr strain | S. pombe RE007 Vpr strain, BacTiter-Glo ATP luminescence, 24 h | Potency, µM (top dose mostly 92.2 µM), most hits filed as inhibitors | AID 651644 | 360,000 tested, 0.21% active; active = well fitted falling curve with a large enough effect; inconclusive = small, poorly fitted or top-dose-only effect; inactive = no such curve, though single readings can be large or run the other way; note: nearly all actives have a fitted effect of over 50% in size
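Fission yeast strain RE007, carrying one chromosomally integrated HIV-1 vpr copy, was seeded at OD 0.01 in PMG+AL medium with 23 nL pinned compound. After 24 h at 30 °C and 99% humidity, viability was read by BacTiter-Glo luminescence.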
Pf growth 48h = inhibits P. falciparum growth in the first generation, 48 h; P. falciparum luciferase growth in erythrocytes, 48 h; Potency, µM (doses to about 28.7 µM), most hits filed as inhibitors; 310,000 tested, 5.9% active; AID 504832; active = well fitted inhibition curve with a large enough effect; inconclusive = small, poorly fitted or top-dose-only effect, or another doubt; inactive = no such curve, though single readings can be large or run the other way
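Luciferase-expressing parasites in RBCs, 2% Hct / 0.1% parasitemia final; RPMI 1640 + 0.5% Albumax; 37 C, 5% CO2, one generation; luminescence read-out, lower signal = inhibition.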
SARS PLP yeast = blocks SARS-CoV papain-like protease in a yeast assay; S. cerevisiae expressing SARS-CoV PLpro, growth rescue; Potency, µM (doses to about 32.9 µM), actives largely listed as activators; 330,000 tested, 0.19% active; AID 485353; note: nearly all actives have a fitted effect of over 55% in size
NS1 inh valid = validation of influenza NS1 protein function inhibitors | shares compounds with NS1 function inh | influenza NS1 function cell assay, 15-point titration | activity change, negative = inhibition, % at 32.9 µM | 1,400 tested, under 10 active
PR8 titer = influenza virus titer reduction, NS1 project | shares compounds with NS1 function inh | MDCK infected influenza A/PR/8/34, virus titer TCID50; active compounds read low | virus titer (log TCID50), log10 TCID50 at 5 µM | 95 tested, 30% active; call rule not given here
Hits are given with their value; i = inactive; ? = inconclusive; nt = no result shown; [ ] = dose if it differs, or a comment. Compounds with a hit are over-represented: about 9.5% of the library has one in this group of screens. Unless noted, calls come from the whole dose curve.

SMILES | Pf growth 96h | NS1 function inh | RE007 growth inh | Pf growth 48h | SARS PLP yeast | NS1 inh valid | others
COc1ccccc1NC(=O)c1ccc(S(=O)(=O)N2CCCC2)cc1 | i | i | i | nt | i | nt
Cc1ccc(Cl)cc1N1CCN(S(=O)(=O)c2cc3c(cc2C)NC(=O)CO3)CC1 | i | i | i | i | i | nt
COc1ccc(NC(=O)CCc2nc(-c3ccc(C)cc3)no2)cc1Cl | nt | i | i | i | i | nt
Cc1ncc(COP(=O)(O)O)c(C)c1O | nt | i | nt | nt | nt | nt
Cc1nnc(SCC(=O)N2CC(C)OC(C)C2)n1-c1ccccc1 (stereo not drawn) | i | i | i | i | i | nt
N=c1n(CC(=O)c2ccc(Br)cc2)c2ccccc2n1Cc1ccccc1 | ? | nt | i | ? | i | nt
CC(=O)Nc1ccc(S(=O)(=O)N(C)CC(=O)N2CCN(C(=O)c3ccco3)CC2)cc1 | nt | nt | i | nt | i | nt
CN1CCN(C(=O)c2ccc3c(c2)N(Cc2ccc(F)cc2)C(=O)c2ccccc2S3=O)CC1 (stereo not drawn) | i | i | i | ? | i | nt
N#C/C(=C\c1ccc(OCCN2CCOCC2)cc1)C(=O)Nc1ccccc1F | i | i | i | i | i | nt
CCCn1c(C)nc2c(c1=O)c1nc3ccccc3nc1n2CCC1=CCCCC1 | ? | 2µM | i | ? | i | ?
O=C1c2ccccc2C(=O)c2c1cccc2-n1nnc2ccccc21 | i | i | i | ? | i | nt
COc1ccc(CCNC(=O)[C@H](C)NC(=O)N2CCn3c2nc2ccccc23)cc1OC | ? | i | i | i | i | nt
CN(C)S(=O)(=O)c1ccc(SCC(=O)Nc2cccc(S(=O)(=O)N3CCCC3)c2)nc1 | nt | nt | i | nt | nt | nt
Cn1c(SCC(=O)NNC(=S)Nc2ccccc2)nnc1-c1ccncc1 | i | 3.2µM | nt | i | i | i
Cc1sc2ncn(-n3c(C)ccc3C)c(=O)c2c1C | ? | i | i | ? | i | nt
O=C1CC(Nc2ccc(N3CCOCC3)cc2)C(=O)N1c1cccc(C(F)(F)F)c1 (stereo not drawn) | i | 11µM | i | ? | i | i
Cc1ccccc1NC(=O)CSc1nc2ccccc2o1 | nt | i | i | i | i | nt
O=S(=O)(c1ccccc1)c1cccc(S(=O)(=O)N2CCCCC2)c1 | i | 2µM | i | i | i | i
CCN(CC(=O)Nc1c(F)cccc1F)C(=O)c1ccc2c(c1)C(=O)N(c1ccccc1C)C2=O | nt | nt | i | nt | nt | nt
Cc1ccc2nc(NC(=O)Cc3cccs3)sc2c1 | i | i | i | nt | i | nt
COC(=O)c1cc(NC(=O)C2(S(=O)(=O)c3ccc(Cl)cc3)CC2)cc(C(=O)OC)c1 | i | 11µM | i | ? | i | i
Cc1cccc(N2C(=O)NC(=O)C3(Cc4cc(C)ccc4N(C)C3)C2=O)c1 (stereo not drawn) | i | 4.5µM | i | i | i | i
COc1ccc(S(=O)(=O)N2CCCC2)cc1NC(=O)c1ccccc1F | i | i | i | i | i | nt
O=C(CSc1ccc(F)cc1)Nc1ccc2c(c1)C(=O)NC2=O | i | 1.6µM | i | i | i | i
CCC(=NCc1cccnc1)c1c(O)n(-c2ccccc2C)c(=O)[nH]c1=O | ? | i | i | i | i | nt
SMILES | Pf growth 96h | NS1 function inh | RE007 growth inh | Pf growth 48h | SARS PLP yeast | NS1 inh valid | others
Cc1ccc(C)c(N2CCN(C(=O)C3CCN(S(=O)(=O)c4cccc5nsnc45)CC3)CC2)c1 | i | ? | i | ? | i | i | PR8 titer=i
COc1ccc(C(=O)N(CC2CCCO2)C(C(=O)NCCC(C)C)c2ccc(C)cc2)cc1OC (stereo not drawn) | i | i | i | ? | i | nt
O=C(C(=O)N(C1CCCCC1)C1CCCCC1)c1ccccc1 | nt | nt | i | nt | nt | nt
Cc1ccc(NC(=S)NC2CCSc3ccccc32)cc1 (stereo not drawn) | ? | 1.4µM | i | ? | i | i
COc1cc(OC)c(S(=O)(=O)Nc2ccc(C(=O)O)cc2)cc1S(=O)(=O)Nc1ccc(C(=O)O)cc1 | i | i | i | i | i | nt
CCn1c(CN2CCN(c3ccc(OC)cc3)CC2)nc2cc(S(=O)(=O)N(C)C)ccc21 | ? | i | i | ? | i | nt
CC1(c2ccc3ccccc3c2)NC(=O)N(CC(=O)Nc2cccc(S(=O)(=O)N3CCOCC3)c2)C1=O (stereo not drawn) | ? | 10µM | i | i | i | i | PR8 titer=i
CCC(=O)N1CCC2(CC1)Oc1ccc(Cl)cc1C(=O)C21CC(c2ccccc2)=NO1 (stereo not drawn) | ? | ? | i | ? | i | ?
O=C(CN1CCOCC1)Nc1ccc(F)cc1 | i | i | i | i[0.00184 µM] | i | nt
Cn1c(O)c(N=NC(=S)Nc2ccccc2F)c2cc(S(=O)(=O)N3CCOCC3)ccc21 | ? | nt | i | ? | i | nt
Cc1ccc(S(=O)(=O)Nc2ccc3nc(-c4cccn4C)[nH]c3c2)cc1 | nt | 1.6µM | i | ? | i | i | PR8 titer=i
CN(C)c1ccc(/C=N/NC(=O)c2ccc(CN3C(=O)c4cccc5cccc3c45)cc2)cc1 | i | 4.5µM | nt | i | i | i
O=C(NCc1ccco1)c1nc2c(nnn2Cc2cccc(Cl)c2)c(=O)[nH]1 | i | i | i | i | i | nt
O=C(Nc1ccccc1)N1CC=C(c2ccccc2)CC1 | nt | i | nt | i | i | nt
C=CCn1c(COc2cc(C)ccc2C(C)C)nnc1SCC(=O)c1c(N)n(C)c(=O)n(C)c1=O | ? | i | i | i | i | nt
C#CCn1c(=NC(=O)c2cc(Cl)sc2Cl)sc2cc(S(N)(=O)=O)ccc21 | i | 10µM | i | i | i | i
CCS(=O)(=O)c1nnnn1-c1ccccc1S(C)(=O)=O | nt | 14µM | i | 9.3µM | i | i
CCOC(=O)CSc1nc2ccc(N3CCOCC3)cc2c(=O)n1Cc1ccc2c(c1)OCO2 | nt | ? | nt | 12µM | i | i
O=C(CN(c1ccccc1)S(=O)(=O)c1ccccc1[N+](=O)[O-])NN=C1CCCCCCC1 | i | 1.3µM | i | ? | i | ?
COc1ccc(-c2cc(C(=O)OCC(=O)c3ccc(C)c([N+](=O)[O-])c3)c3ccccc3n2)cc1 | i | ? | i | i | i | i
Cc1cc2cc(NC(=O)c3ccco3)ccc2[nH]1 | i[5.75 µM] | 2.5µM | i | i | i | ?
O=C(C[n+]1cccc(C(=O)Nc2ccccc2)c1)c1ccc([N+](=O)[O-])cc1 | i | 2.5µM | i | i | i | i | PR8 titer=i
CC(C)OC(=O)N(C)C[C@H]1OCc2cnnn2CCCC(=O)N([C@H](C)CO)C[C@H]1C | nt | nt | i | nt | nt | nt
